Source: PubChem (Johns Hopkins Ion Channel Center)
KCNQ2 pot: KCNQ2 (rat) channel potentiation | AID 2239 | hit rate 0.54% among 310,000 | B-score at 10 µM | CHO-K1 KCNQ2, FluxOR thallium flux fluorescence; hits give high values | O88943;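 active = fluorescence ratio B-score at least 3 SD of library B-scores, with initial fluorescence B-score within 3 of them, cut at about 5.3 in these data; same plate scores as AID 2156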;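 also: B-score of peak minus minimum over baseline fluorescence ratio after K+ and Tl+ stimulus; positive B-score means potentiation of KCNQ2 with more thallium influx and brighter signal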
KCNQ2 block: inhibitors of rat KCNQ2 potassium channel; O88943; CHO-K1 KCNQ2, FluxOR thallium flux, 20 min; hits give low values; B-score at 10 µM; hit rate 1.1% among 310,000; AID 2156;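 active = fluorescence ratio B-score at most minus 3 library SDs, with starting brightness B-score within 2 library SDs, cut at about -5.5 in these data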
Kir21 conf inh: confirmation of mouse Kir2.1 potassium channel inhibitors; AID 2032; Tl flux remaining, % of negative control (hits give low values), % at 10 µM; hit rate 41% among 2,300; shares compounds with KCNQ2 pot; Kir2.1-expressing cells, FluxOR thallium flux fluorescence; hits give low values;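 active = Primary-screen hit whose thallium flux fell at least 3 control SD below untreated wells in both duplicates, with normal baseline fluorescence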;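 also: 0% = blank wells without stimulus and 100% = stimulated no-compound controls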
Target sequence (P35561 whole entry, looked up): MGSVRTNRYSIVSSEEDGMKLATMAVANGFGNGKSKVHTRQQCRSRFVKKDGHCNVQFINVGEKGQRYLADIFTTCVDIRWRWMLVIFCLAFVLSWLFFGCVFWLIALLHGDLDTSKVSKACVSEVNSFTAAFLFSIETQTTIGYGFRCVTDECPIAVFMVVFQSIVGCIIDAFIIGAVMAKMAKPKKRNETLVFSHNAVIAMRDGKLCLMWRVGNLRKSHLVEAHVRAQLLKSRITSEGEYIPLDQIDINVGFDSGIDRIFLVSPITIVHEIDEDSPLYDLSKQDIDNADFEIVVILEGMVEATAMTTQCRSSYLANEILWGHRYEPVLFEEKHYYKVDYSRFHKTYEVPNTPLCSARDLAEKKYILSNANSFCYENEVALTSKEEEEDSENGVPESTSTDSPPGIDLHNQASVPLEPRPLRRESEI
HEK293 ctr: alters thallium flux in parental HEK293 cells, Kir2.1 counter-screen; hit rate 19% among 2,300; AID 2105; FluxOR signal as % of negative control (100 = no effect), % at 10 µM; FluxOR thallium flux fluorescence; 0% = unstimulated blank wells; shares compounds with KCNQ2 pot;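 active = dye signal at least 3 control SD above or below untreated wells in both duplicates, raw fluorescence within 3, either direction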;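 also: percent is based on the flux ratio of peak minus minimum fluorescence over baseline F0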
CHO-K1 ctr: alters thallium flux in parental CHO-K1 cells, KCNQ2 counter-screen; shares compounds with KCNQ2 pot; hit rate 43% among 1,200; activity increase over 3SD of controls, % at 10 µM; FluxOR thallium flux fluorescence; zero = vehicle mean+3SD, 100% = vehicle-minus-blank window;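 active = signal rise of at least 3 SD above the untreated control mean, in both duplicate wells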;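 also: counter screen of KCNQ2 potentiator hits so any rise reflects channel-independent effects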
KCNQ1 sel pot: tests whether KCNQ2 potentiators also act on human KCNQ1. shares compounds with KCNQ2 pot. CHO KCNQ1 stable, FluxOR thallium flux fluorescence; beyond 3SD, as % of vehicle-control signal. activation over 3SD threshold, % at 10 µM. hit rate 28% among 1,200. AID 2283;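 active = fluorescence ratio rise of at least 3 SD of vehicle wells above their mean, in both replicate wells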;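 also: 0% = vehicle mean plus 3 SD and 100% = vehicle minus unstimulated blank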
KCNQ2 pot conf: rat KCNQ2 channel potentiator confirmation. shares compounds with KCNQ2 pot. CHO-KCNQ2 cells, FluxOR thallium flux fluorescence. potentiation, less the hit threshold, % at 10 µM. hit rate 68% among 1,200. AID 2287;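 active = fluorescence ratio rising 3 SD or more over the vehicle control mean in both replicates, plus primary screen hit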;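 also: peak minus minimum thallium fluorescence divided by baseline after K/Tl stimulus; 0% = vehicle mean plus 3 SD and 100% = vehicle minus unstimulated blank difference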
Kir2-1 sel: selectivity of KCNQ2 potentiators: effect on mouse Kir2.1; shares compounds with KCNQ2 pot; HEK293 Kir2.1, FluxOR thallium flux fluorescence; activity over 3SD threshold, % at 10 µM; hit rate 2% among 1,200;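 active = fluorescence ratio rise of at least 3 SD above the vehicle-control mean, seen in both replicates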;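 also: 0% = vehicle mean plus 3 SD and 100% = vehicle minus no-stimulus blank window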
KCNQ2 W236L MoA: KCNQ2 potentiators acting on retigabine-insensitive rat KCNQ2 W236L mutant; shares compounds with KCNQ2 pot; CHO KCNQ2-W236L, automated patch clamp current; current increase over 3SD of negative controls (%), hits give high values, % at 25 µM; hit rate 10% among 940;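 active = current increase at least 3 SD of the untreated controls above them in both duplicate recordings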
Active calls of the source: *; i = inactive; / = no result given. A selection: hits, their analogues and other compounds. The true share with any hit is near 1.6%.

SMILES	KCNQ2 pot	KCNQ2 block	Kir21 conf inh	HEK293 ctr	others
O=C(COc1ccccc1)N=C1SC2CS(=O)(=O)CC2N1c1ccc(F)cc1F (configuration not stated)	2.1	i	/	/
COc1ccc(N2CCN(Cc3cc4c(cc3O)CCC4)CC2)cc1	0.46	i	/	/
Cc1cccc(N(CC(=O)NC2CCCC2)C(=O)CNC(=O)c2ccco2)c1C	0.8	i	/	/
Cc1ccccc1OCC(=O)NNC(=O)C1CCN(c2ncnc3sc(C)c(C)c23)CC1	/	i	/	/
COc1ccc(CNCc2ccc3ccccc3c2)c(OC)c1	4.5	i	24%*	i
CN1CCN(S(=O)(=O)c2ccc(Br)c3ccccc23)CC1	0.08	i	/	/
CCNc1nc(SC(C)C(=O)Nc2ccccc2)nc(N2CCOCC2)n1 (configuration not stated)	0.37	i	/	/
Cc1ccc(S(=O)(=O)NCCS(=O)(=O)N2CCN(c3ccccc3)CC2)cc1	/	i	/	/
COc1ccc(C2=NS(=O)(=O)N(C)C(C(=O)N3CCCCC3)=C2)cc1OC	0.39	i	/	/
COc1ccc(-n2c3c(cc(C#N)c2=O)C(=O)CCC3)cc1	/	i	/	/
O=C(OC1CO[C@H]2O[C@@H]1[C@H](OC(=O)c1ccccc1)[C@H]2OC(=O)c1ccccc1)c1ccccc1 (some centres not stated)	/	i	/	/
Cc1ccc(C)c(NC(=O)CSc2nc3nc(-c4cccs4)cc(C(F)(F)F)c3c(=O)[nH]2)c1	6.4*	i	i	i	CHO-K1 ctr=-8;KCNQ1 sel pot=34*;KCNQ2 pot conf=-97;Kir2-1 sel=-35
CC(C)C[C@H](NC(=O)[C@@H]1Cc2ccccc2CN1)C(=O)Nc1ccc(C(C)C)cc1	/	i	/	/
Cc1ccc(S(=O)(=O)N(C)CC(=O)Nc2cc(C)ccn2)cc1	0.84	i	/	/
CC(C)c1ccc(NC(=O)NN2CCOCC2)cc1	1.1	i	/	/
NC(=O)c1sc2nc(N3CCCCC3)c3c(c2c1N)CCCC3	6.7*	i	i	i	CHO-K1 ctr=10*;KCNQ1 sel pot=-12;KCNQ2 pot conf=-5;Kir2-1 sel=-29;KCNQ2 W236L MoA=i
Cc1ccc(CNCC(O)(c2ccccc2)c2ccccc2)cc1	/	i	42%*	i
COc1cc(Cl)c(C)cc1NC(C)C(=O)Nc1cc(C(F)(F)F)ccc1N1CCOCC1 (configuration not stated)	/	i	/	/
Cn1c(=O)c2c(SCC(=O)c3ccccc3)nc(C3CC3)nc2n(C)c1=O	5.4*	i	i	i	CHO-K1 ctr=84*;KCNQ1 sel pot=-14;KCNQ2 pot conf=2.4*;Kir2-1 sel=-24;KCNQ2 W236L MoA=i
O=C(Nc1cccc2ccccc12)c1cc2c(cc1Br)OCO2	/	i	/	/
CCOC(=O)N1CCN(C(=O)CN(c2ccc(OC)cc2)S(C)(=O)=O)CC1	27*	i	i	i	CHO-K1 ctr=15*;KCNQ1 sel pot=-12;KCNQ2 pot conf=-24;Kir2-1 sel=-36
CCc1ccc(OC(=O)c2cccnc2)cc1	/	i	/	/
Cc1ccc(O)c(CNCCNCc2cc(C)ccc2O)c1	/	i	38%*	i
CC(=O)Nc1cccc(NC(=O)CSc2nc(=O)n(CCCN3CCOCC3)c3c2CCC3)c1	/	i	/	/
CC1CCN(CCCNC(=O)c2ccc(CSCc3cccc(Cl)c3)o2)CC1	/	i	37%*	i
SMILES	KCNQ2 pot	KCNQ2 block	Kir21 conf inh	HEK293 ctr	others
CCOC(=O)c1ccc2c(c1)n(CC)c(/C=C/N(C)c1ccccc1)[n+]2CC	/	i	/	/
O=c1n(-c2ccccc2)c(=O)n(Cc2ccccn2)n1Cc1ccccn1	0.4	i	/	/
CCCCOc1ccc(Br)cc1/C(C)=N/NC1=NCCN1	/	i	i	i
COc1ccccc1NC(=S)NCCc1c[nH]c2ccccc12	0.21	i	72%*	i
Cc1ccc(C(=O)N2CCCC2)cc1S(=O)(=O)Nc1cccc(C)c1C	0.33	i	/	/
O=C(COC(=O)c1ccc(S(=O)(=O)N2CCCC2)cc1)NCc1cccs1	0.01	i	/	/
Cc1ccc(C(=O)N2CCC(N3CCC(C(=O)N4CCOCC4)CC3)CC2)cc1C	1.1	i	/	/
Cc1cc(C)c(NC(=O)CS)c(Cl)c1	20*	i	i	i	CHO-K1 ctr=-16;KCNQ1 sel pot=-2;KCNQ2 pot conf=95*;Kir2-1 sel=-40;KCNQ2 W236L MoA=i
O=c1nc(SCc2ccccc2Cl)nc(-c2ccc(Cl)cc2)[nH]1	11*	i	i	148%*	CHO-K1 ctr=13*;KCNQ1 sel pot=-9;KCNQ2 pot conf=6.1*;Kir2-1 sel=-34;KCNQ2 W236L MoA=i
COc1cccc(CN2CCN(C(=O)c3cc(-c4ccccn4)nc4ccc(Cl)cc34)CC2)c1	/	i	/	/
O=[N+]([O-])c1ccccc1NC1CCN(Cc2ccccc2)CC1	0.74	i	33%*	i
C=CCc1cc(OC)ccc1OCCN1CC(C)OC(C)C1 (configuration not stated)	/	i	/	/
CC(=O)Nc1ccc(N2CCc3c(C)c(C#N)c4nc5ccccc5n4c32)cc1	1.2	i	/	/
CCOc1ccc(C(=O)Nc2ccc3[nH]ncc3c2)cc1	1.1	i	/	/
COc1ccc(C2CC(=O)c3cnc(NC(=O)c4cc(OC)cc(OC)c4)nc3C2)cc1 (configuration not stated)	0.43	i	/	/
Cc1[nH]c(C)c(S(=O)(=O)Nc2cccc(Cl)c2C)c1C(=O)N1CCCC1	0.54	i	/	/
Cc1ccc(C(=O)Nc2c(-c3cccs3)nc3cc(C)ccn23)cc1	0.53	i	/	/
CCOC(=O)c1c(-c2ccc(C)o2)csc1N	/	i	/	/
C=CCn1c(=S)[nH]c2sc3c(c2c1=O)CCC3	2.5	i	/	/
COC(=O)c1ccc(Oc2nc(NC(C)C)nc(N(C)C)n2)cc1	11*	i	i	i	CHO-K1 ctr=-16;KCNQ1 sel pot=-12;KCNQ2 pot conf=-26;Kir2-1 sel=-32
CCN1C(=O)[C@@H]2Cc3c([nH]c4ccccc34)C(c3cc(OC)c(OC)c(OC)c3)N2C1=S (some centres not stated)	/	i	/	/
O=C(CSc1ccccc1)NCc1ccccc1	/	i	/	/
Cc1cc(Br)ccc1NC(=O)CN(C)C(=O)Cn1c(=O)cnc2ccccc21	/	i	/	/
Cc1ccc(NC(=O)Cc2nnc(SCC(=O)NC3CCCC3)n2C)c(C)c1	0.9	i	/	/
Cc1ccc(-c2ccc(OC(=O)c3ccc(=O)[nH]c3)c(C)c2)cc1	/	i	/	/
